Bioassay records (PubChem BioAssay)
hcDAF12 agonist = activates DAF-12 receptor from parasite H. contortus; HEK293 hcDAF-12 lit1-tk-luc reporter, luminescence; 0% DMSO, 100% Δ7-dafachronic acid; activation, % at 6.8 µM; 370,000 compounds, 1.4% hits; AID 652067;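 active = activation above the mean of all tested compounds plus 3 SD, cut at about 5.5% in these data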
hgDAF12 agonist = hgDAF-12 agonism, primary luciferase screen | HEK293 GAL4-hgDAF12 UAS-luciferase reporter, agonist luminescence; normalized to butyrate control | 370,000 compounds, 1.8% hits | AID 687014 | activation, % at 6.8 µM;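 active = activation above a cutoff set at the mean of all screened compounds plus 3 SD, cut at about 10% in these data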
DAX1 inh-1 = NR0B1 (DAX1) inhibition | inhibition, % at 6.75 µM | HEK293 Gal4-DAX1 luciferase reporter, luminescence | AID 504766 | 340,000 compounds, 0.99% hits | P51843;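 active = inhibition above the mean over all tested compounds plus 3 SD, cut at about 4.2% in these data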;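 note: inhibition shows as a rise in luminescence from relieved DAX1 repression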
Target sequence (P51843 207-470 limits assumed): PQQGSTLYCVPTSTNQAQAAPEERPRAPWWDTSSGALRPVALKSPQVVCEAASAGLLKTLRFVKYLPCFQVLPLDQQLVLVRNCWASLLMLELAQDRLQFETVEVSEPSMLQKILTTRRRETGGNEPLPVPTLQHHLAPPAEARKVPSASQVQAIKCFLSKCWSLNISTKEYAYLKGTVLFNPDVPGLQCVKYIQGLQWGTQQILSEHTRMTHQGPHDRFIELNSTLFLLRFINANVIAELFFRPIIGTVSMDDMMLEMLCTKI
DAX1 inh-2 = blocks DAX1 repression of SF-1 activated StAR promoter; HEK293T StAR-luciferase reporter, SF-1/DAX-1 repression relief; inhibition, % at 6.8 µM; 370,000 compounds, 1.1% hits; AID 652010;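 active = inhibition above the mean over all tested compounds plus 3 SD, cut at about 3.6% in these data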;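 note: higher inhibition means more luminescence from relief of DAX-1 repression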
ssDAF12 agonist = S. stercoralis DAF-12 activation, primary screen. HEK293 ssDAF-12/GRIP1 lit1-tk-luc reporter, luminescence; % of 3 µM dafachronic acid response. activation, % at 6.8 µM. 370,000 compounds, 1% hits. AID 652126;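 active = activation above the mean over all tested compounds plus 3 SD, cut at about 0.9% in these data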
Hits are given with their value; - = inactive; . = not tested or not shown. An excerpt weighted towards active compounds, which were near 4.1% of everything screened.

SMILES	hcDAF12 agonist	hgDAF12 agonist	DAX1 inh-1	DAX1 inh-2	ssDAF12 agonist
COCCN(Cc1ccc(C)cc1)C(=O)[C@H]1O[C@@H](n2cnc(C(N)=O)n2)[C@H](O)[C@@H]1O	-	-	.	-	-
COC(=O)C(C)Oc1cc(C)ccc1COc1ccc(-n2nc(C)n(C(F)F)c2=O)cc1 (stereo not drawn)	-	-	-	-	-
O=C(NCc1ccco1)c1ccc(-c2ccc(F)c(F)c2)c2ccoc12	-	-	.	-	-
O=C(COC(=O)c1ccc2ccccc2n1)NCc1ccccc1	-	-	4.9	-	-
COc1ccc(/C=N/n2cnnc2SCCO)cc1OC	-	-	-	-	-
COC(=O)[C@H]1C[C@@]2(N3CCCC3)c3ccccc3N[C@H]2N1S(C)(=O)=O	-	-	.	-	-
Brc1cccc(/C=N\n2cnnc2)c1	-	-	-	-	-
Nc1nc(N)nc(-c2cc([N+](=O)[O-])ccc2O)n1	-	-	-	-	-
Cc1nnc(SCC(=O)NNC(=O)c2ccc(F)cc2)n1Cc1ccccc1	-	-	4.5	-	1.4
COc1ccc2nc3cc(Cl)ccc3c(Nc3cc(CN4CCCC4)c(O)c(CN4CCCC4)c3)c2n1	-	-	.	4.3	-
CCOC(=O)CON1C(=O)C(C)(C)N(OCC(=O)OCC)C(=O)C1(C)C	-	-	-	-	1.0
Cc1ccc(NC2CCCN(C(=O)CSc3ccncc3)C2)cc1C (stereo not drawn)	-	-	-	-	-
N/C(=N\OC(=O)COc1ccccc1)c1ccncc1	-	-	5.3	-	-
CCn1nc(C)c(Br)c1-c1nc(CS(=O)(=O)c2ccc(F)cc2)no1	-	-	-	-	-
O=C(c1ccc(-c2ccccc2)cc1)N1CCN(c2ccccc2)CC1	-	-	4.8	-	-
CCN(CC)C(=O)CCCSc1nnc(Nc2ccccc2F)s1	-	13	-	-	-
C=CCNC(=O)NC(=O)COC(=O)CNS(=O)(=O)c1ccc(F)c(F)c1F	-	-	5.2	-	-
O=C1NN=COc2ccccc21	5.7	-	-	-	-
C=CCN1C(=O)[C@H](CC(=O)NCC23CC4CC(CC(C4)C2)C3)[C@@]2(C(=O)OC)CCCCC=C12	-	-	.	-	-
COc1cc(NS(=O)(=O)c2ccc(NC(=S)NC(=O)COc3ccccc3OC)cc2)nc(OC)n1	-	-	4.7	-	-
C/C(=N/NC(=O)c1cccs1)c1cccc(NC(=O)C2CC2)c1	-	13	-	4.2	-
Nc1c(C(=O)N2CCCCC2)sc2nc3c(cc12)CCCC3	-	12	-	-	-
COc1ccc2nc3cc(Cl)ccc3c(Nc3ccc(O)c(CN4CCN(C)CC4)c3)c2c1	-	-	4.3	-	-
CCOc1ccc(-c2nc(-c3cccnc3)no2)cc1	-	12	-	4.5	-
COC(=O)c1cc2c(c3c4ccccc4n(S(=O)(=O)c4ccccc4)c13)C(=O)N(Cc1ccc(N(C)C)cc1)C2	-	-	.	-	-
SMILES	hcDAF12 agonist	hgDAF12 agonist	DAX1 inh-1	DAX1 inh-2	ssDAF12 agonist
Cc1ccc(O)c(/C=N/NC(=O)c2[nH]ncc2Br)c1	6.2	-	-	-	-
COc1ccc(S(=O)(=O)N2CCCCC2)cc1NC(=O)CN1C(=O)NC(C)(C2CC2)C1=O (stereo not drawn)	-	-	-	-	-
C=CCn1c(COc2ccc(OC)cc2)nnc1SCn1nnc2ccccc2c1=O	-	-	-	-	6.3
O=C(O)c1ccccc1C(=O)Nc1ccc(Oc2cccc(C(F)(F)F)c2)nc1	6.2	-	-	-	-
CCCCCCCCN1C(=O)[C@@H](CC(=O)NCCC(C)C)C[C@@]2(C(=O)OC)C1=C[C@H](C(C)C)O[C@@H]2C1CC1	-	-	.	-	-
CCOC(=O)N1CCC(N2CC34C=CC(O3)C(C(=O)O)C4C2=O)CC1 (stereo not drawn)	-	-	4.3	-	-
CC(=O)C(C(c1ccccc1)N1CCCc2ccccc21)N1CCOCC1 (stereo not drawn)	-	-	-	-	1.1
Cc1ccc(C(=O)Nc2nccs2)s1	-	-	-	-	-
Cc1ccc(O)c(C(=O)CC(=O)c2ccc(Cl)cc2)c1	-	11	-	-	-
Cc1ccccc1-c1ccc2c(c1)[C@@H]1C[C@H](N(C)C(=O)c3ccco3)[C@H]([C@H](C)O)CN1CC2	-	-	.	-	-
Cc1cc(C(C)(C)C)ccc1Oc1cccc2c1S(=O)(=O)N(C1CCCC1)CC(COCc1ccccc1)O2 (stereo not drawn)	-	-	-	3.6	-
Cc1ccc(O)c(C(=O)CC(=O)c2ccc(C(C)(C)C)cc2)c1	-	11	-	-	-
COc1cc(/C=C/C(=O)OCC(=O)NC(=O)NC(C)(C)C)ccc1O	-	-	4.5	-	-
CC1(C)C=Cc2cc3ccc(=O)oc3cc2O1	-	-	6.7	-	-
Cc1ccc(C)c(-n2nnc3ccccc3c2=O)c1	-	-	-	-	-
Cn1ccsc1=NC(=O)c1ccc(S(C)(=O)=O)c([N+](=O)[O-])c1	-	-	-	-	-
Cn1c(NC(=O)/C=C\c2ccccc2)cc(=O)n(C)c1=O	-	-	4.6	-	1.1
CCOC(=O)[C@]12CCCCC/C=C\1N(CCc1ccc(Cl)cc1)C(=O)[C@H]2CC(=O)NCCCOC	-	-	.	-	-
Brc1ccc(CN2CCN(c3ncc(Cc4ccccc4)cn3)CC2)cc1	-	-	.	-	-
CCOC(=O)C(NC(=O)c1cccc(Cl)c1)(OCc1ccc(F)cc1)C(F)(F)F (stereo not drawn)	-	-	-	-	-
COc1ccccc1NC(=O)COc1ccccc1C(=O)c1cnn(-c2ccccc2)c1	-	13	-	-	-
CCCC(=O)Nc1ccc(-c2cnc(-c3ccc(NC(=O)CCC)cc3)nc2)cc1	-	-	-	-	-
Cc1[nH]nc(N)c1N=Nc1ccc(Br)cc1	-	-	.	-	-
CCN(CC)CCOC(=O)c1ccc(NC(=O)/C=C/c2cccs2)cc1	-	-	-	-	-
COc1ccc(NC(=O)COC(=O)CCC(=O)c2cccs2)cc1OC	-	-	-	-	-
SMILES	hcDAF12 agonist	hgDAF12 agonist	DAX1 inh-1	DAX1 inh-2	ssDAF12 agonist
Cc1ccc(-c2nc3cc(C)c(Br)c(C)n3c2CC(C)(C)C)cc1	6.5	-	.	-	1.5
COc1ccc(CNC(=O)O[C@H]2C[C@@H]3C(=O)N(c4ccccc4)C(=O)[C@@H]3[C@@H]3CN(S(=O)(=O)c4ccc(C)cc4)C[C@]23O)cc1OC	-	-	-	-	-
COc1cc(OC)cc(C(=O)NC2=NCCS2)c1	-	-	-	-	-
COCC(=O)N[C@H]1C[C@@H]2O[C@H](CO)CC[C@@H]2O[C@@H]1CCc1ccc(-c2ccccc2)cc1	-	-	.	-	-
Cn1ccnc1SCc1cn2cc(Br)ccc2n1	-	-	-	-	1.2
C/C=C/COC(=O)c1[nH]c2c(c1C)C(=O)CC(c1ccco1)C2 (stereo not drawn)	-	-	-	-	-
